The whole screen tested about 5,500 compounds, of which about 2,000 (36%) were called active. Inconclusive results (about 18%) are left out. Cut-off read from the data, not from the text of the source: active = normalized growth mostly below about 0.91 (no sharp cut-off); inconclusive = no clear call, values can overlap the other calls; inactive = mostly above about 0.92. The list shows a part of the results.
Assay: chemical genetic growth profiling, strain panel (AID 1159580);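 note: tested at 20 µM; growth read once vehicle control cultures reached saturation at 30 °C; 1 = growth at the plate median or of vehicle wells; lower values mean less growth of the strain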
Details: growth OD

Measured: normalized growth

Cc1ccccc1N1C(=O)c2cc(S(N)(=O)=O)c(Cl)cc2NC1C (stereo not drawn)
inactive: S. cerevisiae deletion strains, locus YKL009W, strain mrt4, stronger effect = lower value 1.01 | S. cerevisiae deletion strains, locus YKL068W, stronger effect = lower value 0.982 | S. cerevisiae deletion strains, locus YKL085W, strain MDH1 (second series), stronger effect = lower value 1.03 | S. cerevisiae deletion strains, locus YKL085W, strain MDH1, stronger effect = lower value 1.03 | S. cerevisiae deletion strains, locus YKL160W, strain elf1, stronger effect = lower value 0.969 | S. cerevisiae deletion strains, locus YKL190W, strain CNB1, stronger effect = lower value 0.994 | S. cerevisiae deletion strains, locus YKR001C, strain vps1, stronger effect = lower value 0.988 | S. cerevisiae deletion strains, locus YKR026C, strain gcn3, stronger effect = lower value 0.94 | S. cerevisiae deletion strains, locus YKR091W, strain srl3, stronger effect = lower value 0.984 | S. cerevisiae deletion strains, locus YLL001W, strain dnm1, stronger effect = lower value 0.969 | S. cerevisiae deletion strains, locus YLL026W, stronger effect = lower value 1 | S. cerevisiae deletion strains, locus YLL041C, strain sdh2, stronger effect = lower value 0.988 | S. cerevisiae deletion strains, locus YLR027C, strain aat2, stronger effect = lower value 0.987 | S. cerevisiae deletion strains, locus YLR039C, strain RIC1, stronger effect = lower value 0.974 | S. cerevisiae deletion strains, locus YLR058C, strain SHM2, stronger effect = lower value 0.987 | S. cerevisiae deletion strains, locus YLR102C, strain apc9, stronger effect = lower value 0.989 | S. cerevisiae deletion strains, locus YLR113W, strain HOG1, stronger effect = lower value 0.985 | S. cerevisiae deletion strains, locus YLR221C, strain rsa3, stronger effect = lower value 0.986 | S. cerevisiae deletion strains, locus YLR258W, strain gsy2, stronger effect = lower value 0.969 | S. cerevisiae deletion strains, locus YLR262C, strain YPT6 (second series), stronger effect = lower value 0.96 | S. cerevisiae deletion strains, locus YLR262C, strain YPT6, stronger effect = lower value 1.01 | S. cerevisiae deletion strains, locus YLR268W, strain sec22, stronger effect = lower value 0.995 | S. cerevisiae deletion strains, locus YLR320W, strain mms22, stronger effect = lower value 1.04 | S. cerevisiae deletion strains, locus YLR330W, strain CHS5, stronger effect = lower value 0.99 | S. cerevisiae deletion strains, locus YLR342W, strain FKS1 (second series), stronger effect = lower value 0.971 | S. cerevisiae deletion strains, locus YLR342W, strain FKS1, stronger effect = lower value 0.983 | S. cerevisiae deletion strains, locus YLR357W, strain rsc2, stronger effect = lower value 0.949 | S. cerevisiae deletion strains, locus YLR370C, strain arc18, stronger effect = lower value 0.98 | S. cerevisiae deletion strains, locus YLR371W, strain rom2, stronger effect = lower value 0.993 | S. cerevisiae deletion strains, locus YLR384C, strain iki3, stronger effect = lower value 0.961 | S. cerevisiae deletion strains, locus YLR418C, strain cdc73, stronger effect = lower value 0.98 | S. cerevisiae deletion strains, locus YML016C, strain PPZ1, stronger effect = lower value 0.985 | S. cerevisiae deletion strains, locus YML032C, strain rad52, stronger effect = lower value 0.994 | S. cerevisiae deletion strains, locus YML120C, strain ndi1, stronger effect = lower value 1 | S. cerevisiae deletion strains, locus YML124C, strain tub3, stronger effect = lower value 0.978 | S. cerevisiae deletion strains, locus YMR058W, strain fet3, stronger effect = lower value 0.988 | S. cerevisiae deletion strains, locus YMR078C, strain ctf18, stronger effect = lower value 0.984 | S. cerevisiae deletion strains, locus YMR125W, strain sto1, stronger effect = lower value 0.921 | S. cerevisiae deletion strains, locus YMR129W, stronger effect = lower value 0.997 | S. cerevisiae deletion strains, locus YMR205C, strain PFK2, stronger effect = lower value 0.982 | S. cerevisiae deletion strains, locus YMR223W, strain ubp8, stronger effect = lower value 0.993 | S. cerevisiae deletion strains, locus YMR231W, strain pep5, stronger effect = lower value 0.974 | S. cerevisiae deletion strains, locus YMR263W, strain SAP30, stronger effect = lower value 1.01 | S. cerevisiae deletion strains, locus YMR307W, strain GAS1, stronger effect = lower value 0.888 | S. cerevisiae deletion strains, locus YNL067W, strain RPL9B, stronger effect = lower value 1.01 | S. cerevisiae deletion strains, locus YNL071W, strain lat1, stronger effect = lower value 1.01 | S. cerevisiae deletion strains, locus YNL128W, strain TEP1, stronger effect = lower value 0.97 | S. cerevisiae deletion strains, locus YNL183C, strain NPR1, stronger effect = lower value 0.93 | S. cerevisiae deletion strains, locus YNL209W, strain ssb2, stronger effect = lower value 0.994 | S. cerevisiae deletion strains, locus YNL233W, strain BNI4, stronger effect = lower value 1.01 | S. cerevisiae deletion strains, locus YNL248C, strain rpa49, stronger effect = lower value 0.909 | S. cerevisiae deletion strains, locus YNL250W, strain rad50, stronger effect = lower value 0.98 | S. cerevisiae deletion strains, locus YNL271C, strain bni1, stronger effect = lower value 0.983 | S. cerevisiae deletion strains, locus YNL298W, strain CLA4, stronger effect = lower value 0.996 | S. cerevisiae deletion strains, locus YNL307C, strain MCK1, stronger effect = lower value 0.996 | S. cerevisiae deletion strains, locus YNL322C, strain KRE1 (second series), stronger effect = lower value 0.98 | S. cerevisiae deletion strains, locus YNR049C, strain mso1, stronger effect = lower value 0.992 | S. cerevisiae deletion strains, locus YNR052C, strain pop2, stronger effect = lower value 0.995 | S. cerevisiae deletion strains, locus YOL006C, strain TOP1, stronger effect = lower value 0.997 | S. cerevisiae deletion strains, locus YOL012C, strain htz1 0.785 | S. cerevisiae deletion strains, locus YOL147C, strain pex11, stronger effect = lower value 0.987 | S. cerevisiae deletion strains, locus YOR001W, strain rrp6, stronger effect = lower value 0.957 | S. cerevisiae deletion strains, locus YOR061W, strain CKA2, stronger effect = lower value 0.993 | S. cerevisiae deletion strains, locus YOR069W, strain VPS5, stronger effect = lower value 0.986 | S. cerevisiae deletion strains, locus YOR070C, strain gyp1, stronger effect = lower value 0.999 | S. cerevisiae deletion strains, locus YOR080W, strain dia2, stronger effect = lower value 0.961 | S. cerevisiae deletion strains, locus YOR083W, strain WHI5, stronger effect = lower value 0.986 | S. cerevisiae deletion strains, locus YOR106W, strain vam3, stronger effect = lower value 0.957 | S. cerevisiae deletion strains, locus YOR136W, strain idh2, stronger effect = lower value 0.99 | S. cerevisiae deletion strains, locus YOR144C, strain elg1, stronger effect = lower value 0.987 | S. cerevisiae deletion strains, locus YOR184W, strain ser1, stronger effect = lower value 1.01 | S. cerevisiae deletion strains, locus YOR231W, strain MKK1, stronger effect = lower value 0.974 | S. cerevisiae deletion strains, locus YOR265W, strain rbl2, stronger effect = lower value 0.995 | S. cerevisiae deletion strains, locus YOR270C, strain vph1, stronger effect = lower value 0.938 | S. cerevisiae deletion strains, locus YOR290C, strain snf2, stronger effect = lower value 0.995 | S. cerevisiae deletion strains, locus YOR316C, strain cot1, stronger effect = lower value 0.983 | S. cerevisiae deletion strains, locus YPL051W, strain arl3, stronger effect = lower value 1.01 | S. cerevisiae deletion strains, locus YPL078C, strain atp4, stronger effect = lower value 0.957 | S. cerevisiae deletion strains, locus YPL106C, strain sse1, stronger effect = lower value 0.956 | S. cerevisiae deletion strains, locus YPL240C, strain hsp82, stronger effect = lower value 0.986 | S. cerevisiae deletion strains, locus YPL241C, strain CIN2, stronger effect = lower value 0.992 | S. cerevisiae deletion strains, locus YPL256C, strain CLN2, stronger effect = lower value 0.954 | S. cerevisiae deletion strains, locus YPR119W, strain clb2, stronger effect = lower value 0.987 | S. cerevisiae deletion strains, locus YPR141C, strain kar3, stronger effect = lower value 0.975 | S. cerevisiae deletion strains, locus YPR163C, strain tif3, stronger effect = lower value 0.981 | S. cerevisiae deletion strains, locus YPR167C, strain met16, stronger effect = lower value 0.992 | S. cerevisiae deletion strains, strain wtn01, stronger effect = lower value 0.991 | S. cerevisiae strains, strain wild type, stronger effect = lower value 0.943
